Rows were chosen to be rich in hits. Some 3.5% of all compounds tested hit in one or more screens of this group.
FBW7 activator: human FBW7 E3 ligase activation, primary screen; actives 0.13% (n = 650,000); Q969H0; normalized activity (activation), % at 26.1 µM; AlphaScreen FBW7–phospho-cyclin E peptide binding, activator screen; in the data active = normalized activity above about 1.9%;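 note: purified mutant Fbw7 with reduced substrate affinity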
MITF primary: human MITF inhibition, primary screen | actives 0.91% (n = 650,000) | AlphaScreen MITF homodimerization, bead proximity signal | inhibition, % at 2.6 µM | O75030 | AID 1259374; in the data active = inhibition above about 50%;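 note: 0% = vehicle wells with protein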
TEAD-YAP block: TEAD-YAP interaction inhibition. HEK-TIYL cells, TEAD-Gal4/YAP UAS-luciferase luminescence. inhibition, % at 9.12 µM. actives 1.4% (n = 640,000). AID 1259422; in the data active = inhibition above about 32%;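 note: 0% = median of test compound wells and 100% = reference inhibitor wells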
GPR151 ag: activators of human GPR151. Q8TDV0. PathHunter beta-arrestin GPR151 cells, luminescence. activation, % at 11.2 µM. actives 1% (n = 650,000). AID 1508602; in the data active = activation above about 4.9%;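 note: 0% = median of compound wells and 100% = cells with positive control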
Target sequence (Q8TDV0 whole entry, looked up): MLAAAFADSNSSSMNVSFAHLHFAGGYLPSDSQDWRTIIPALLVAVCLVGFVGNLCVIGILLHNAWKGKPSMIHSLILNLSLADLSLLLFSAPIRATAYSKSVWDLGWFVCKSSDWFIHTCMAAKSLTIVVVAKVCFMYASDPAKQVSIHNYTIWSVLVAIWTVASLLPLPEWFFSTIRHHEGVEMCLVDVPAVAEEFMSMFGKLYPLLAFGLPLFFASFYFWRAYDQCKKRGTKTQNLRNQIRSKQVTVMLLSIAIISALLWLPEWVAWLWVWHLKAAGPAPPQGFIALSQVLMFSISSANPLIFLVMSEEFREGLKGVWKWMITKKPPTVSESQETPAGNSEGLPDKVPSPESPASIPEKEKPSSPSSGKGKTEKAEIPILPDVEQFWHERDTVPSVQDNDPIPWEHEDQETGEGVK
MITF confirm: human MITF inhibition, confirmation; actives 16% (n = 4,700); inhibition, % at 2.6 µM; AlphaScreen MITF homodimerization, biotin/His-MITF beads; AID 1259372; shares compounds with MITF primary;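 active = inhibition above a cutoff derived from the DMSO control wells, cut at about 28% in these data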;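 note: 0% = MITF dimer wells with DMSO only; inhibitors lower the bead chemiluminescence by keeping MITF from dimerizing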
AlphaScreen DR: optically interferes with AlphaScreen signal in dose response | IC50, µM | shares compounds with MITF primary | AID 1259373 | actives 6% (n = 480) | AlphaScreen optical interference counterscreen, cell-free; call rule not given here
AS interf ctr: optically interferes with AlphaScreen signal. shares compounds with MITF primary. LysRS AlphaScreen counterscreen, signal interference, triplicate. inhibition, % at 2.6 µM. actives 7.6% (n = 4,700). AID 1259376;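 active = inhibition above a cutoff derived from the DMSO control wells, cut at about 30% in these data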
Starred values were filed as active, the others as inactive; nt = not tested or not shown.

SMILES | FBW7 activator | MITF primary | TEAD-YAP block | GPR151 ag | MITF confirm | AS interf ctr | others
Cc1[nH]c2ccccc2c1SCCNC(=O)c1ccncc1 | 0 | 62* | -2 | 0 | 4 | -7
O=C(CSc1nnc2c(n1)[nH]c1ccccc12)c1cccs1 | 0 | 10 | -3 | 2 | nt | nt
COc1ccc(CCNC(CC(=O)Nc2ccc(Oc3ccccc3)cc2)C(=O)O)cc1 (stereo not given) | 1 | 2 | -4 | -1 | nt | nt
CC(C)CC(=O)Nc1ccc(C(=O)COc2cc(F)ccc2[N+](=O)[O-])cc1 | 0 | 12 | 4 | -1 | nt | nt
CC(C)(C)CNC(=O)C(=O)Nc1ccc(Br)cc1 | 1 | 3 | -41 | -1 | nt | nt
O=C(CN1C(=O)c2ccccc2C1=O)Oc1c(-c2ccccc2)oc2ccccc2c1=O | 0 | -6 | -29 | 0 | nt | nt
CC(=O)c1cccc(NC(=S)NCc2cccs2)c1 | 0 | -13 | -5 | 0 | nt | nt
CC1(C)C2CC=C(COCC(O)CNCc3cccnc3)C1C2 (stereo not given) | 0 | 62* | 2 | 3 | 9 | 13
CC(C)C[C@@H]1NC(=O)[C@@H]2C[C@H](NCc3ccc(C(C)C)cc3)CN2C1=O | 0 | 2 | 3 | -1 | nt | nt
Brc1ccc(CN2CCN(Cc3ccccc3)CC2)o1 | 0 | 55* | 1 | 0 | 4 | 15
Oc1ccc(CNc2ccc(F)cc2)c2cccnc12 | -1 | 66* | 11 | -2 | 104* | 100*
CCOC(=O)N1CCc2c(sc(NC(=O)c3ccc4ccccc4c3)c2C#N)C1 | 0 | -16 | 8 | 2 | nt | nt
CC12CNCC(C)(CN(Cc3ccccc3)C1)C2=O | 0 | 1 | 6 | -1 | nt | nt
CCOC(=O)C1=C(C)N=c2s/c(=C\c3cccc(OC)c3)c(=O)n2C1c1ccccc1 (stereo not given) | 0 | 21 | -3 | 1 | nt | nt
Cc1nn(C2CCS(=O)(=O)C2)c(Cl)c1CNCc1ccccc1 (stereo not given) | 0 | 58* | 2 | 2 | 5 | -5
c1cc(CN2CCN(Cc3ccc4c(c3)OCO4)CC2)co1 | 0 | 66* | -3 | -1 | 1 | 9
NC(=O)NC(=O)CC1S/C(=N/N=C2\CSC(=O)N2)NC1=O (stereo not given) | 0 | 96* | 10 | -1 | 72* | 100*
COc1ccc(-n2c(CN3CCSCC3)n[nH]c2=S)cc1 | 0 | 71* | 16 | 1 | -6 | 10
COc1cccc(OC)c1OCCN(C)C | 0 | 59* | 5 | -1 | 22 | -7
O=C1N[C@@H](CC2CCCCC2)C(=O)N2CCN(C(=O)Nc3ccccc3)C[C@H]12 | 0 | 77* | 7 | -1 | 70* | -10 | AlphaScreen DR=>6.5
COc1ccc(C(CC(=O)O)NC(=O)OC(C)(C)C)cc1 (stereo not given) | 0 | -11 | 8 | -1 | nt | nt
CCCS(=O)(=O)N1CCN(Cc2nc3ccccc3[nH]2)CC1 | 0 | 67* | -7 | -1 | 7 | 20
COc1ccc(OC)c(NC(=O)CN2C(=O)CC(c3ccccc3)Sc3ccccc32)c1 (stereo not given) | 1 | -3 | 0 | -2 | nt | nt
CNC(=O)/C(=C\c1ccc([N+](=O)[O-])cc1)NC(=O)c1ccco1 | 0 | 9 | 3 | 0 | nt | nt
COc1ccc(CN2CCN(Cc3ccc4c(c3)OCO4)CC2)cc1 | 0 | 64* | -3 | 0 | 14 | 13
SMILES | FBW7 activator | MITF primary | TEAD-YAP block | GPR151 ag | MITF confirm | AS interf ctr | others
COc1ccc(C(=O)NC(c2ccc(Cl)cc2)c2cc(Cl)c3cccnc3c2O)cc1 (stereo not given) | 0 | 0 | 9 | -1 | nt | nt
COc1cccc(CN2CCN(Cc3ccccc3C)CC2CCO)c1 (stereo not given) | 0 | 5 | 1 | 1 | nt | nt
c1coc(CNCCOc2ccc3ccccc3c2)c1 | 0 | 87* | -10 | -1 | 16 | 26
O=C(O)CN1CC2([N+](=O)[O-])C=CCC([N+](=O)[O-])(C1)C2 (stereo not given) | 0 | 55* | 1 | 2 | 5 | 28
Cc1n[nH]c(C)c1CCC(=O)N/N=C/c1ccc(Br)cc1 | 0 | 10 | 5 | 0 | nt | nt
Cc1ccc(/C=C/C(=O)NCc2ccccn2)o1 | -1 | 61* | 1 | 2 | 39* | 19 | AlphaScreen DR=>6.5
C1=CCC(CN2CCN(Cc3ccc4c(c3)OCO4)CC2)CC1 (stereo not given) | 1 | 66* | -2 | 0 | 7 | 19
COc1ccc2c(c1)CC(C(=O)Nc1ccc(-c3cn[nH]c3)cc1)CO2 (stereo not given) | 0 | -16 | 0 | 0 | nt | nt
Cn1cccc1CN1CCN(Cc2ccc(F)cc2)CC1 | 0 | 65* | 4 | -1 | 4 | 7
O=C(CNCCN1CCCCC1)Nc1ccccc1N1CCCCC1 | 0 | 85* | 6 | 1 | 6 | 13
CCOc1ccccc1CN1CCN(Cc2cc(F)cc(F)c2)CC1CCO (stereo not given) | 0 | 6 | -1 | 0 | nt | nt
COc1ccc(NC(=S)N(Cc2ccc(C(=O)O)cc2)Cc2ccc(OC)c(OC)c2)cc1Cl | 0 | -4 | -1 | -1 | nt | nt
OCCN(CCO)c1ncnc2sc3c(c12)CCCC3 | 0 | 68* | -1 | 0 | 8 | 15
COc1ccc(Cl)cc1NC(=O)CN1CCN(CC(=O)c2ccco2)CC1 | 0 | 53* | 1 | 1 | 8 | 12
O=C(CNCCN1CCOCC1)N1CCc2ccccc2C1 | 0 | 71* | -6 | -1 | 3 | 1
CCOc1cc(CN2CCN(C3CCCCC3)CC2)ccc1OC | 0 | 64* | -2 | 0 | 6 | 18
CNC(=O)c1cc(F)ccc1Nc1cc(Nc2ccc(N3CCCC3=O)cc2)ncc1C(F)(F)F | 0 | -7 | 32 | 1 | nt | nt
N#C/C(=C/c1ccco1)c1cccc(F)c1 | 1 | 68* | 2 | 1 | 30* | 17 | AlphaScreen DR=>6.5
CCCn1c(SC(C(=O)NC(N)=O)C(C)C)nc2ccccc2c1=O (stereo not given) | 0 | 55* | 3 | -1 | 19 | 10
Cc1ccc(C)c(-c2csc(Nc3ccc4c(c3)OCO4)n2)c1 | 0 | -3 | -27 | -1 | nt | nt
Cc1cccc(CNC(=O)C2CC23CCN(C(=O)c2c(-c4ccccc4)noc2C)CC3)n1 (stereo not given) | 0 | 80* | 4 | 1 | -1 | -1
COc1ccc(NS(=O)(=O)c2ccc(N/N=C/c3ccc(O)cc3)c([N+](=O)[O-])c2)cc1 | -1 | 8 | 0 | 2 | nt | nt
O=C(CN1C(=O)c2ccccc2C1=O)NCC1(c2cccs2)CCCCC1 | 0 | 8 | -6 | 2 | nt | nt
COc1ccc2c(c1)C(C)CC(C)(C)N2C(=O)CNCCN1CCOCC1 (stereo not given) | 0 | 88* | 1 | 1 | 9 | 18
Fc1ccc(CN2CCN(C3CC4CCC3C4)CC2)cc1 (stereo not given) | 0 | 79* | -10 | 0 | 2 | 0
O=C(CNC(=O)c1ccccc1)NCC(=O)OCc1cccc(Br)c1 | 0 | -13 | 2 | -2 | nt | nt
CN(C(=O)Cc1ccc(NC2=NC3CS(=O)(=O)CC3S2)cc1)C1CCCCC1 (stereo not given) | -1 | 58* | -8 | 4 | 56* | 42*
